Screens from PubChem BioAssay.
Rows were chosen to be rich in hits. Some 3.7% of all compounds tested hit in one or more screens of this group.
Ecoli rRNA inh: reduced GFP signal of wild-type E. coli, primary screen, bacterial rRNA inhibitor project, GFP/RFP fluorescence, OD600, single point | E. coli WT GFP vs humanized-ribosome RFP mutants, 24 h; hits give low values; DMSO median 0, no signal -100 | AID 720706, 2013 | 350,000 tested, 1.6% active | GFP signal change (wild-type ribosome), % (concentration not given with the values);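 active means significant combined selectivity score with lowered wild-type GFP, culture density cut under 30%, mutant RFP and density less affected; inactive means any of these conditions unmet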
Wnt act: Wnt/beta-catenin pathway activators, primary screen, cell-based, plate reader, single point. Wnt/beta-catenin reporter cell assay, activator. activation, % at 9.35 µM. 300,000 tested, 1.2% active. AID 743398, 2014; in the data active means activation above about 30%, passing the limit was not always enough; inconclusive means no clear call, values can overlap the other calls
MLL AF4-AF9 inh: inhibitors of AF4 peptide binding to AF9, primary screen, biochemical, AlphaScreen, biotin-AF4 peptide, FLAG-AF9, single point; 350,000 tested, 0.47% active; Protein AF-9 (Homo sapiens), P42568; inhibition, % at 10 µM;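 active means every replicate reaching a set inhibition limit, whatever the replicate mean, cut at about 25% in these data; inconclusive means mean inhibition reaches that limit but some replicates miss it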
Target sequence (P42568 whole entry, looked up): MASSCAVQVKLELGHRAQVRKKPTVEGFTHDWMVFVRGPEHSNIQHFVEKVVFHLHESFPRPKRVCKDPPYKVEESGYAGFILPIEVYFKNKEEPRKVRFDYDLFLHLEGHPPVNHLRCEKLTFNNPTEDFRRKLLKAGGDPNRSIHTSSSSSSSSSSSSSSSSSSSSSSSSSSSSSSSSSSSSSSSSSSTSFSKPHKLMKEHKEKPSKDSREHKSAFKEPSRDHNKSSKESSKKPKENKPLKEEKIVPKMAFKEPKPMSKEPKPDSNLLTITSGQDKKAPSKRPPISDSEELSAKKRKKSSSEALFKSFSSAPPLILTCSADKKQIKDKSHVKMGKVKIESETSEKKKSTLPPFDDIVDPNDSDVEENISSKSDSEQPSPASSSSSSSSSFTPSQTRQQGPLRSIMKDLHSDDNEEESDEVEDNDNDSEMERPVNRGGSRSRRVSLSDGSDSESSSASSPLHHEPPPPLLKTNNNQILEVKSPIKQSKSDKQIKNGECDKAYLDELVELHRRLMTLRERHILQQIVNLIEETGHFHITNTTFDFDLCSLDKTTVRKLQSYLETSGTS
MITF TRPM1 HTS: activators of MITF-driven TRPM1 promoter reporter, primary screen, cell-based, SK-MEL-5, luciferase, single point; SK-MEL-5 TRPM1-promoter luciferase, 24 h; % of positive control, neutral wells = 0; activation, % at 12.5 µM; 300,000 tested, 0.75% active;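 active means mean activation of at least 80% with every replicate also reaching 80%; inconclusive means mean reaches 80% but some replicate falls short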
esBAF inh: Bmi1 luciferase reporter increase in mESCs, primary screen, esBAF inhibitor project, mouse ES cells, Bmi1 luciferase knock-in, single point; 350,000 tested, 2% active; AID 602393, 2012; 24 h; 100% = twice the neutral-well signal; reporter increase, % at 12.5 µM; in the data active means activation above about 40%; inconclusive means no clear call, values can overlap the other calls;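 further: a rise in the Bmi1 reporter signal indicates esBAF inhibition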
AID977621: growth inhibition of wild-type GFP E. coli, dose response, H69 mutant RFP, cherry-pick; shares compounds with Ecoli rRNA inh; activity change, negative = inhibition at 50 µM; 1,900 tested, under 10 active; E. coli wild-type GFP strain growth, fluorescence, 24 h; AID 977621, 2014;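 active means Wild-type ribosome reporter drop at least double the humanized mutant ribosome reporter drop, growth loss under a set limit; inconclusive means no clear call, values can overlap the other calls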;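 further: wild-type GFP and H69 mutant RFP strains grown together 50/50 in each well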
AID977628: E. coli growth inhibition, wild-type GFP versus h24 humanized RFP strain, dose response, h24 mutant RFP vs wild-type GFP, cherry-pick; E. coli WT GFP strain growth, fluorescence, 24 h; activity change, negative = inhibition at 50 µM; AID 977628, 2014; 1,900 tested, under 10 active; shares compounds with Ecoli rRNA inh;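 active means compound lowering the normal-ribosome reporter at least twice as much as the humanized-ribosome reporter, growth loss under a set limit; inconclusive means no clear call, values can overlap the other calls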;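 further: wild-type GFP and h24 humanized RFP strains co-cultured 1 to 1 per well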
Of the large screens only hits and unclear results are named; the others gave an inactive call (follow-up assays come after a bar, where shown).

Cc1cc(NC(=O)CN2CCN(c3cccc(Cl)c3)CC2)no1	Ecoli rRNA inh -15 (no result: esBAF inh) | AID977628 inconclusive
Nc1ccc(-c2nnn(Cc3ccccc3)n2)cc1	none (no result: MITF TRPM1 HTS)
Cc1ccc(C(=O)Nc2nc(-c3ccc4c(c3)OCCO4)cs2)o1	none (no result: MITF TRPM1 HTS)
Cc1cc(NC(=O)CN2CCN(c3ncccn3)CC2)no1	none
N#Cc1nc(-c2cccc3ccccc23)oc1N1CCCCC1	none (no result: Ecoli rRNA inh, Wnt act, MLL AF4-AF9 inh)
Cc1ccc(-c2cc[n+](Cc3ccccc3)cc2)cc1	Ecoli rRNA inh -32 (no result: esBAF inh) | AID977621 inactive | AID977628 inconclusive
Cc1cccc(C)c1NC(=O)CNC(=O)C(C)N1CCN(c2cccc(Cl)c2)CC1 (stereo not given)	Ecoli rRNA inh -22 | AID977628 inactive
COC(=O)COc1ccccc1/C=C1/NC(=O)NC1=O	none (no result: Ecoli rRNA inh, Wnt act, MLL AF4-AF9 inh, esBAF inh)
CCCNC(=O)N1C[C@H](O)COC[C@H]2O[C@H](CC(=O)OC)CC[C@@H]21	none (no result: Wnt act, MITF TRPM1 HTS)
O=C(c1cc2cc([N+](=O)[O-])ccc2oc1=O)n1cccn1	none
O=C(Nc1ccc(S(=O)(=O)NC2=NCCCCC2)cc1)c1ccc([N+](=O)[O-])s1	Ecoli rRNA inh -20 | AID977621 inconclusive | AID977628 inactive
CC(=O)c1ccc(-c2cccc([C@H]3[C@@H]4C=CC[C@@H](C)[C@@H]4C(=O)N3Cc3ccccc3)c2)cc1	Ecoli rRNA inh -19 | AID977621 inactive | AID977628 inactive
NC(=O)c1ccccc1OCCOc1ccc(Br)cc1	Ecoli rRNA inh -26 | AID977621 inactive | AID977628 inactive
CCCCn1c(=O)[nH]c(=O)c2c1nc(-c1ccccc1F)n2Cc1ccccc1	Ecoli rRNA inh -26 (no result: esBAF inh) | AID977621 inactive | AID977628 inconclusive
Cc1nc(NC(=O)c2ccccc2)sc1-c1cc(C(=O)N2CCOCC2)nn1CCO	none (no result: MITF TRPM1 HTS, esBAF inh)
COC(=O)[C@]1(Sc2ccc(C)cc2)CC(=O)N[C@@H]1c1ccccc1	Ecoli rRNA inh -21 (no result: MITF TRPM1 HTS, esBAF inh) | AID977621 inactive | AID977628 inconclusive
CCc1nnc(NS(=O)(=O)c2ccc(NC(=O)c3cc(Cl)ccc3[N+](=O)[O-])cc2)s1	Ecoli rRNA inh -21 | AID977621 inactive
CN(C)C(=O)CCC(=O)N(C)CC1CCCN(CCc2ccc(F)cc2)C1 (stereo not given)	none
COc1cc2c(c(OC)c1OC)C1(CCCCC1)CC2NC(=O)c1ccncc1 (stereo not given)	none (no result: MLL AF4-AF9 inh, MITF TRPM1 HTS, esBAF inh)
CCN(CC)C(=O)Oc1ccc2c(=O)c(-c3ccc(OC)cc3)c(C)oc2c1	none (no result: Ecoli rRNA inh, Wnt act, MLL AF4-AF9 inh)
Cc1cc(NC(=O)c2sc(Nc3ccc(F)c(Cl)c3)nc2N)no1	Ecoli rRNA inh -22 | AID977621 inactive | AID977628 inactive
O=C(/C=C/c1ccc(Br)cc1)c1ccco1	none (no result: esBAF inh)
COc1cccc(NC(=O)COC(=O)Cc2ccccc2[N+](=O)[O-])c1	Ecoli rRNA inh -17 | AID977628 inconclusive
C(=Cc1c[nH]c2ccccc12)c1ccc2ccccc2n1	none
CCCc1cc(NCc2ccccn2)n2nc(C)c(-c3ccccc3)c2n1	none (no result: MITF TRPM1 HTS, esBAF inh)
Cc1cc(C(=O)Nc2ccc(Cl)cc2)c(C)n1Cc1cccs1	Ecoli rRNA inh -30 (no result: esBAF inh) | AID977621 inactive | AID977628 inactive
CC(=O)c1ccccc1OCCOCCOCCOc1ccccc1C(C)=O	Ecoli rRNA inh -22 | AID977621 inactive | AID977628 inconclusive
CCCC#Cc1ccc([C@H]2[C@H](CO)N3CCCCN(Cc4cncnc4)C[C@@H]23)cc1	none (no result: Wnt act, MITF TRPM1 HTS, esBAF inh)
COCc1cc(C)nc(SCC[N+](C)(C)CC(=O)c2ccc(Br)cc2)c1C#N	Ecoli rRNA inh -30 (no result: esBAF inh) | AID977628 inactive
Cc1c(NC(=O)/C(C#N)=C/c2ccc(-c3ccc(Cl)cc3)o2)c(=O)n(-c2ccccc2)n1C	none (no result: Ecoli rRNA inh, MLL AF4-AF9 inh, esBAF inh)
COC(=O)c1ccsc1NC(=O)c1cccc(OC)c1	Ecoli rRNA inh -27 (no result: esBAF inh) | AID977621 inactive | AID977628 inactive
